Reference: PubChem BioAssay AID734 (The Scripps Research Institute Molecular Screening Center, 2007)
The campaign covered roughly 5,100 compounds. Fewer than 10 were called active.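 The calls were made as follows: active = inhibition above the mean inhibition over all tested compounds plus 3 SD (cut at about 75% in these data); inactive = the rest.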 A selection follows.

biological target: Collagenase 3 (Homo sapiens) (UniProt P45452); experiment: MMP13 inhibitors among fluorescent compounds, confirmation, biochemical, possible fluorescent artifacts, delta fluorescence (AID 734); details: MMP13 fTHP FRET cleavage, delta fluorescence 4 h; stronger effect = higher value;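 each compound tested at 4 µM nominal in triplicate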;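 also: 0% = DMSO only wells and 100% = 8 µM reference MMP13 inhibitor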

inhibition, active:
COc1cc(OC)cc(-c2nnc(Nc3nc4c(F)cccc4s3)o2)c1 95.7%

inhibition, inactive:
Cc1ccc(-n2ncc3c(=O)n(CC(=O)NCc4ccco4)cnc32)cc1C 5.2%
OCc1ccccc1OCCOc1ccc(Cl)c2cccnc12 6.18%
CCOC(=O)c1oc2cccc(OCC(O)CNC(C)C)c2c1C (stereo unspecified) -6.29%
CCOC(=O)c1sc(C)c(C(N)=O)c1NC1=NCCCCC1 2.74%
Cc1onc(-c2ccccc2Cl)c1C(=O)Nc1nnc(-c2ccc(F)cc2)s1 6.05%
N#Cc1nc(-c2cccs2)oc1N1CCN(c2ccccc2)CC1 8.02%
CCOC(=O)N1CCC(NC(=O)c2cc3c(-c4cccc(OC)c4)nn(C)c3s2)CC1 1.92%
O=C(Nc1ccon1)c1cnc2sccn2c1=O 3.24%
CCCc1cc(=O)oc2cc(C)c3c(C)coc3c12 -8.56%
COC(=O)c1ccc(Sc2ccc(C)cc2)c(N)c1 -1.3%
Nc1nc2n(n1)C(c1ccco1)CC(c1ccc(F)cc1)N2 (stereo unspecified) 1.34%
COc1ccc(-c2cn3c(C)c(C(=O)Nc4cc(NC(C)=O)ccc4OC)sc3n2)cc1 14.3%
CN(C)CCCN1C(=O)c2oc3ccc(F)cc3c(=O)c2C1c1cccnc1 (stereo unspecified) 5.18%
O=C(Nc1ccc(-c2nc3cccnc3s2)cc1)c1ccc(Br)o1 2.61%
CCOC(=O)CSc1nc(-c2ccncc2)ccc1C#N 6%
O=C1NC(c2ccco2)Nc2ccccc21 (stereo unspecified) -3.14%
Cc1cc(C)n(-c2nc(-c3cccc(Cl)c3)cs2)n1 8.4%
Cc1cc(N2CCC(C)CC2)nc2ccc(N3C(=O)CCC3=O)cc12 4.49%
CCn1c(=O)c(C(C)=O)nc2ccccc21 7.87%
Cc1onc(-c2ccccc2)c1C(=O)Nc1ccc2c(C)cc(=O)oc2c1 2.15%
O=C(OCCn1cncn1)c1cc2ccccc2oc1=O -0.22%
Cc1ccc(-n2c(Cc3cccn3C)nnc2SCC(=O)Nc2ccc3c(c2)OCO3)cc1 3.78%
O=C(CCSc1nnc2ccccn12)Nc1ccc(F)cc1 3%
N#Cc1nc(-c2ccc(F)cc2)oc1NCc1cccc2c1OCO2 -9.16%
Cc1onc(-c2ccccc2)c1C(=O)Nc1nnc(-c2ccncc2)s1 -3.75%
COc1ccc(-c2ccc(-c3noc(-c4ccccc4)n3)c(OC)n2)cc1 5.4%
N#CCSc1nc2[nH]ncc2c(=O)n1-c1ccccc1Br 5.49%
COC(=O)c1[nH]c2cccc(OC)c2c1NC(=O)CN1CCC(C(N)=O)(N2CCCCC2)CC1 5.66%
COc1ccc(-c2nnc(Nc3nc4c(OC)cccc4s3)o2)cc1 7.97%
COc1ccc2oc(-c3ccccc3)c(C(=O)N3CCOCC3)c2c1 3.94%
NC(=O)C1CCCN(S(=O)(=O)c2ccc(Br)cc2)C1 (stereo unspecified) 4.17%
COc1ccc(O)c(C(=O)c2cc(C#N)c(=O)n(-c3c(C)n(C)n(-c4ccccc4)c3=O)c2)c1 6.02%
CC(C)NCC(O)Cn1c2c(c3ccccc31)CCc1c-2cnn1-c1ccccc1 (stereo unspecified) 6.63%
O=c1[nH]c2cc3c(cc2cc1C(c1nnnn1C1CCCC1)N1CCSCC1)OCCO3 (stereo unspecified) 1.34%
COc1cc2c(cc1OC)-c1cc(N3CCCCCC3)nc(=O)n1CC2 6.6%
Cc1cccn2c(=O)c3cc(C(=O)N4CCN(C(=O)c5ccco5)CC4)n(C)c3nc12 0.62%
CCOc1ccc2[nH]c(=O)c(C(c3nnnn3Cc3ccco3)N3CCC(C)CC3)cc2c1 (stereo unspecified) 8.93%
Nc1c(C(=O)NCCN2CCOCC2)c2nc3ccccc3nc2n1-c1ccc2c(c1)OCO2 4.11%
Cc1cccc(-n2c(=O)[nH]c3c(C(N)=O)nc(-c4ccccc4Cl)nc32)c1 6.92%
CCOC(=O)c1[nH]c2ccc(OCC)cc2c1NC(=O)CN1CCN(c2ccccc2)CC1 1.46%
Cc1oc2c(CN3CCCC3)c(O)ccc2c(=O)c1-c1ccc(Br)cc1 11.1%
CCOC(=O)c1cc(-c2cccs2)nc2onc(C)c12 -44.4%
Cc1oc(C(C)(C)C)cc1C(=O)Nc1ccc(C(=O)O)cc1 4.23%
COc1ccc(C(=O)NCc2nnc(SC)n2C2CCCCC2)cc1 -1.48%
CCOC(=O)c1cnc2cc(Cl)c(OC)cc2c1NCC1CCCO1 (stereo unspecified) 3.77%
COc1ccc(-c2ccc(-c3noc(-c4ccccc4OC)n3)c(OC)n2)cc1 13.8%
CCCC(c1nnnn1C1CCCC1)N1CCN(C(=O)c2ccco2)CC1 (stereo unspecified) 6.95%
CCOC(=O)N1CCC(N2C(=O)c3ccccc3C2Nc2cc(C(=O)OC)cc(C(=O)OC)c2)CC1 (stereo unspecified) 3.52%
C=C(Cl)COc1ccc2c(CC)cc(=O)oc2c1 6.13%
Cc1cc(-c2ccccc2)nn1-c1nc2c(c(=O)[nH]c(=O)n2C)n1C 6.56%
